Only some compounds are listed: those with a hit (about 1.9% of all), similar ones and a draw of the others.
LYPLA1 counter: counter-screen for PME1 inhibitors: inhibitors of human LYPLA1; 320,000 compounds, 0.16% hits; inhibition, % at 5.9 µM; recombinant LYPLA1, FP-Rh probe fluorescence polarization; O75608;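 active = inhibition above the mean of all tested compounds plus 3 SD, set per campaign, cut at about 14% in these data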;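 also: inhibitors block serine hydrolase probe labeling of LYPLA1 so polarization falls; 0% = enzyme with DMSO and 100% = wells lacking LYPLA1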
PREPL inhibitor: inhibits the human prolyl oligopeptidase-like enzyme | recombinant PREPL, fluorescence polarization activity-based probe | inhibition, % at 5.96 µM | 320,000 compounds, 0.68% hits | Q4J6C6; in the data active = inhibition above about 43%;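 also: 0% = enzyme with DMSO and 100% = wells lacking enzyme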
GSTO1 inh: blocks human GSTO1 in RBBP9 counter-screen; P78417; recombinant GSTO1, activity-based probe fluorescence polarization; inhibition, % at 5.96 µM; 300,000 compounds, 1.1% hits;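 active = inhibition above the campaign mean inhibition plus 3 SD, cut at about 35% in these data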;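 also: 0% = GSTO1-1 with DMSO and 100% = wells lacking GSTO1-1 enzyme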
PME-1 primary: PME-1 (human) inhibition | recombinant PME-1, FP-Rh probe fluorescence polarization | 320,000 compounds, 0.53% hits | Q9Y570 | inhibition, % at 5.9 µM | AID 2130;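 active = inhibition above the campaign mean of all compounds plus 3 SD, cut at about 26% in these data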;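 also: competitive labeling of PME-1 active site by serine hydrolase directed probe; 0% = PME-1 with DMSO and 100% = wells lacking PME-1 enzyme; inhibitors block probe labeling so polarization falls and inhibition rises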
LYPLA2 inh: LYPLA2 (human) inhibition in PME1 counter-screen | O95372 | inhibition, % at 5.9 µM | 320,000 compounds, 0.38% hits | recombinant LYPLA2, FP-Rh probe fluorescence polarization;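 active = inhibition above the screen-wide mean plus 3 SD, limit set per campaign, cut at about 26% in these data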;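 also: 0% = LYPLA2 with DMSO and 100% = wells lacking LYPLA2 enzyme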
Fam108B inh: blocks mouse Fam108B hydrolase in RBBP9 counter-screen | recombinant Fam108B, FP-Rh probe fluorescence polarization | inhibition, % at 9.51 µM | 300,000 compounds, 0.33% hits;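 active = inhibition above the screen mean inhibition plus 3 SD, computed separately per campaign, cut at about 18% in these data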;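 also: inhibitors lower polarization as less probe binds the enzyme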
Fam108b confirm: Fam108b (mouse) hydrolase inhibition, confirmation assay. shares compounds with Fam108B inh. recombinant Fam108b, FP-Rh probe fluorescence polarization. inhibition, % at 9.51 µM. 930 compounds, 44% hits;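 active = inhibition above a limit from the primary screen, the mean over all compounds plus 3 SD, cut at about 19% in these data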;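 also: 0% = median of active Fam108b wells and 100% = catalytically dead S170A mutant; inhibitors free the probe so polarization falls as inhibition rises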
Fam108b inh: mouse ABHD17B inhibition | shares compounds with Fam108B inh | recombinant Fam108b, gel-based ABPP, fluorophosphonate probe | inhibition, % at 20 µM | 260 compounds, 44% hits; in the data active = inhibition above about 40%
GSTO1 confirm: GSTO1 (human) inhibition, confirmation; shares compounds with GSTO1 inh; recombinant GSTO1, probe fluorescence polarization; inhibition, % at 5.96 µM; 2,400 compounds, 54% hits;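 active = inhibition above the primary screen's cutoff, its mean inhibition plus 3 SD, cut at about 35% in these data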;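 also: loss of polarization as inhibitors block binding of rhodamine sulfonate ester activity probe; 0% = GSTO1 with DMSO and 100% = wells lacking GSTO1 enzyme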
LYPLA1 confirm: counter-screen for PME1 inhibitors: confirmation of human LYPLA1 inhibitors | shares compounds with LYPLA1 counter | AID 2233 | 480 compounds, 69% hits | inhibition, % at 5.9 µM | recombinant LYPLA1, FP-Rh probe fluorescence polarization;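 active = mean inhibition across replicates above the hit cutoff set in the primary screen, cut at about 15% in these data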;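 also: loss of FP-Rh probe labeling of LYPLA1 seen as lower polarization; 0% = LYPLA1 with DMSO and 100% = wells lacking LYPLA1 enzyme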
LYPLA2 confirm: counter-screen for PME1 inhibitors: confirmation of human LYPLA2 inhibitors. 1,100 compounds, 72% hits. shares compounds with LYPLA2 inh. inhibition, % at 5.9 µM. recombinant LYPLA2, FP-Rh probe fluorescence polarization;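 active = mean inhibition across replicates above the hit cutoff set in the primary screen, cut at about 26% in these data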;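 also: blocked labeling of the enzyme by serine hydrolase FP-Rh probe lowers polarization; 0% = enzyme with DMSO and 100% = wells lacking LYPLA2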
An asterisk follows results filed as active; ! = repeats disagree.

What do the screens show for `CCN(CC)CC(O)c1ccc(C2CCCC2)cc1` (stereo not drawn)?
LYPLA1 counter: -1; PREPL inhibitor: 10; GSTO1 inh: -3; PME-1 primary: -3; LYPLA2 inh: -4; Fam108B inh: 0

How did CC(C)(C)C(=O)OCC12CCC(O1)C1(C)C(=O)OCC21 (stereo not drawn) do in these assays?
LYPLA1 counter: 0; PREPL inhibitor: 10; GSTO1 inh: -1; PME-1 primary: 5; LYPLA2 inh: 1; Fam108B inh: 7

What do the screens show for `NS(=O)(=O)c1cccc(N2CCNCC2)c1`?
LYPLA1 counter: 1; PREPL inhibitor: 5; GSTO1 inh: 3; PME-1 primary: 4; LYPLA2 inh: -1; Fam108B inh: 4

What do the screens show for `COC(=O)C1=C(c2ccc(OCc3ccccc3)cc2)C[C@@H]2CC[C@H]1N2C(=O)NCc1cccc(C(F)(F)F)c1`?
LYPLA1 counter: -5; PREPL inhibitor: -12; PME-1 primary: -13; LYPLA2 inh: -5

What do the screens show for `COc1cc2c(cc1O)C[C@H]1c3c(cc(O)c(OC)c3-2)CCN1C`?
LYPLA1 counter: 2; PREPL inhibitor: -9; GSTO1 inh: 5; PME-1 primary: 0; LYPLA2 inh: 5; Fam108B inh: -4

How did CC(C)Oc1ccc(Cc2c(O)[nH]c(=O)[nH]c2=O)cc1 do in these assays?
LYPLA1 counter: -3; PREPL inhibitor: 3; GSTO1 inh: 40*; PME-1 primary: -2; LYPLA2 inh: -3; Fam108B inh: 3; GSTO1 confirm: 5

Results for COCCCn1c(N)c(C(=O)NCc2ccco2)c2nc3ccccc3nc21 ?
LYPLA1 counter: -3; PREPL inhibitor: 6; GSTO1 inh: 76*; PME-1 primary: 2; LYPLA2 inh: 1; Fam108B inh: -1; GSTO1 confirm: 2

How did O=[N+]([O-])c1ccc(N2CCCCCC2)c2nonc12 do in these assays?
LYPLA1 counter: 16*; PREPL inhibitor: -41; GSTO1 inh: 2; PME-1 primary: -23; LYPLA2 inh: -21; Fam108B inh: -7; LYPLA1 confirm: 24*

Results for COc1ccc(OC)c(N2C(=O)NC(=O)/C(=C\c3ccc([N+](=O)[O-])s3)C2=O)c1 ?
LYPLA1 counter: -3; PREPL inhibitor: 40; GSTO1 inh: 40*; PME-1 primary: -1; LYPLA2 inh: 10; Fam108B inh: 44*; Fam108b confirm: 11; GSTO1 confirm: 26

Results for COP(=S)(OC)SCN1C(=O)c2ccccc2C1=O ?
LYPLA1 counter: 0; PREPL inhibitor: -2; GSTO1 inh: 38*; PME-1 primary: -1; LYPLA2 inh: 3; Fam108B inh: -2; GSTO1 confirm: 60*

Results for O=C1NC(=O)C(=Cc2csc3ccccc23)C(=O)N1 ?
LYPLA1 counter: -1; PREPL inhibitor: -2; GSTO1 inh: 6; PME-1 primary: 4; LYPLA2 inh: -2; Fam108B inh: 0
